From PubChem BioAssay
The list is not random: actives were taken first. Their share in the collection is about 5.7%.
Nrf2 block – Nrf2 pathway inhibition | A549 ARE-Fluc reporter, luciferase luminescence, 18-24 h | 2.1% of 360,000 active | AID 504444 | Potency, µM (doses to about 46 µM), inactives show top-dose activity change, negative = inhibition, usual class: inhibitors; note: potency is the fitted concentration of half-maximal effect; nearly all actives have a fitted effect of over 60% in size
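Cells were seeded and rested 2 h, then exposed to compounds for 18-24 h. CellTiter-Fluor was read first as a viability measure. BugLite was added 15 min before the final luminescent read of ARE-luciferase activity in A549 cells.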
A549 viability – counter-screen for Nrf2 inhibitors: cytotoxicity in A549 cells; A549 ARE-Fluc cells, CellTiter-Fluor viability, 18-24 h; Potency, µM (series often up to 46 µM), for inactives: top-dose activity change, negative = cytotoxicity, actives largely listed as inhibitors; 0.16% of 390,000 active; note: potency is the fitted concentration of half-maximal effect
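A549 ARE_Fluc cells in 5% FBS OPTI-MEM were exposed to compounds in concentration-response for 18-24 h at 37 deg C. Viability was read by CellTiter-Fluor fluorescence (Ex 405/Em 525) after 30 min, before the luciferase read.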
KB-3-1 cytotox – KB-3-1 parental cell cytotoxicity | KB-3-1 viability, CellTiter-Glo ATP luminescence, 72 h | Potency, µM (top dose mostly 46.1 µM), usual class: cytotoxic | 1.4% of 400,000 active | AID 1347075; note: potency is the fitted concentration of half-maximal effect; nearly all actives have a fitted effect of over 60% in size
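Screening of KB-3-1 cells (DMEM, 10% FBS, phenol-red free) ran from lowest to highest compound concentration; after 72 h at 37 °C viability was read luminescently and curves fitted.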
KB-V1 MDR tox – kills drug-selected multidrug resistant KB-V1 cells; KB-V1 MDR cells viability, CellTiter-Glo, 72 h; Potency, µM (series often up to 46.1 µM), most hits filed as cytotoxic; 3.4% of 400,000 active; AID 1347076; note: potency is the fitted concentration of half-maximal effect; nearly all actives have a fitted effect of over 60% in size
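Potencies derive from concentration-effect curves fitted to normalized luminescence (CellTiter-Glo) of KB-V1 cells treated for 72 h at 37 degrees C in phenol-red-free DMEM containing 10% FBS.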
PI4K2A block – inhibitors of human PI4K2A. Q9BTU6. activity change, negative = inhibition, % at 76.9 µM. 0.13% of 420,000 active. purified PI4K2A, ADP-Glo luminescence, 1 h; active compounds read low. AID 1346378; in the data active = activity change below about -50%; inconclusive = mostly about -30% to -49%;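 note: -100% = wells without enzyme as full effect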
Target sequence (Q9BTU6 whole entry, looked up): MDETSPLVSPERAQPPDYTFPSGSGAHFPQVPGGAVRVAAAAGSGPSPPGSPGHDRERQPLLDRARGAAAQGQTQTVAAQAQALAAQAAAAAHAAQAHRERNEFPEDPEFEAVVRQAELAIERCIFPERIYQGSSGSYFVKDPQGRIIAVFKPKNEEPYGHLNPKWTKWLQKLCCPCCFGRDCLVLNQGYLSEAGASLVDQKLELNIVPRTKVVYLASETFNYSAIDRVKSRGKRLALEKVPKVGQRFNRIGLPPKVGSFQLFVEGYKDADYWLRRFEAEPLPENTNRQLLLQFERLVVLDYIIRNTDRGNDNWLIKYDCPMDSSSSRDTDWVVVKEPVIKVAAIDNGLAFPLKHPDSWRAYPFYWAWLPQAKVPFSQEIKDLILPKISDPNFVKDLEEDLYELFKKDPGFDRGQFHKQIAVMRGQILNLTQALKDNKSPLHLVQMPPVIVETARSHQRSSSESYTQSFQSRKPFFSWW
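ADP-Glo luminescence measured ADP generated by PI4K2A enzyme (4 ug/mL before mixing) with 1.2 mM PI substrate (pre-mix) and 300 microM ATP (pre-mix). Tris pH7.5 buffer with MgCl2, Triton X-100; 1 h reaction at ambient temperature.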
Giardia kill – Giardia lamblia killing; 0.15% of 340,000 active; activity change, % at 7.66 µM, hits read low; Giardia lamblia trophozoite viability; AID 540267; in the data active = activity change below about -80%; inconclusive = between about -30% and that limit;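 note: parasites exposed to compound for two days anaerobically before the ATP read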
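Viability, read as ATP luminescence: trophozoites at 100 cells/well, compound added, 48 hrs anaerobic at 37 deg C, then 15-30 min room-temperature development before reading.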
* marks the source's active call; other numbers are inactive results; i = inactive; ? = inconclusive; / = no result shown; [ ] = dose if it differs, or a comment. Unless noted, calls come from the whole dose curve; as a rule, active = well fitted curve in the direction sought with a large enough effect; inconclusive = small, poorly fitted or top-dose-only effect, or another doubt; inactive = no such curve, though single readings can be large; an effect the other way counts as inactive or inconclusive. Unless noted, % is set by controls: 0 for no effect and ±100 for the full control effect.

SMILES | Nrf2 block | A549 viability | KB-3-1 cytotox | KB-V1 MDR tox | PI4K2A block | Giardia kill
Cc1cccc(OCC(=O)NCc2ccc3c(c2)CCN3C(=O)c2ccccc2)c1 | / | 3% | i | i | -2 | /
CCCNC(=S)Nc1ccc(Br)cc1 | / | -11% | i | i | 0 | -7
CC(=O)c1ccc2c(c1)C1C=CCC1C(c1ccncc1)N2 (centres undefined) | 4% | -4% | ? | 23µM* | -9 | -7
COC1=C[C@H](C(=O)NCc2ccc(OC)cc2)C(C)C(c2ccccc2)CC1=O (some centres undefined) | / | / | / | / | 1 | /
Cc1nn(CC(=O)N2CCOCC2)c(=O)c2c1sc1ccccc12 | 10% | -3% | i | i | -2 | -23
COc1ccc(/C=N/NC(=O)c2cccc(Br)c2)cc1CSc1ccccn1 | -6% | -8% | ? | 12µM* | 5 | 25
OCC1OC(n2ccc3c(NO)ncnc32)C(O)C1O (centres undefined) | ? | 2.1µM* | 0.46µM* | 0.52µM* | -17 | 3
C[C@@H]1[C@H](c2ccccc2)OCCS(=O)(=O)N1Cc1cccc(Cl)c1 | / | / | i | ? | / | /
O=C(C1CCCN(S(=O)(=O)c2ccc(Br)s2)C1)N1CCN(c2ccccc2)CC1 (centres undefined) | 16µM* | -16% | i | i | -15 | -15
COc1ccc(OC)c(C2C3=C(COC3=O)Nc3cc4c(cc32)OCO4)c1 (centres undefined) | -3% | -16% | 0.058µM* | 1.2µM* | 0 | -20
O=C(COc1ccc(/C=N/NC(=O)C(=O)N2CCCCCC2)cc1)Nc1ccccc1Cl | -6% | 0% | i | 18µM* | -7 | -14
O=C(Nc1ccc(N2CCOCC2)c(S(=O)(=O)Nc2ccccc2Cl)c1)c1ccccc1 | 16µM* | -8% | ? | i | 1 | -3
CC(C)N1C(=O)S/C(=C/c2ccc(Sc3nc4ccccc4[nH]3)o2)C1=O | 15µM* | ? | ? | 23µM* | 0 | 8
CCOC(=O)c1c(C)[nH]c(C)c1C(=O)COC(=O)/C=C/c1cccc(F)c1 | 9% | -6% | i | i | 2 | 5
CC(=O)c1c(C)[nH]c(C(=O)CN2CCN(S(=O)(=O)c3ccccc3F)CC2)c1C | 26µM* | -13% | i | ? | 2 | 7
C=CCn1c(Cc2cccs2)nnc1SCC(=O)Nc1ccc(C)cc1 | / | / | / | / | 3 | /
COc1cc(SC)ccc1C(=O)Nc1ccc(Br)cn1 | ? | -2% | ? | 18µM* | -5 | ?
COc1cc(C)c(C2NC(=O)c3ccccc3N2)cc1C (centres undefined) | 6% | -14% | 2.6µM* | ? | 2 | -10
CCC(=O)c1ccc(N2CCN(C(=O)c3ccc(Br)cc3)CC2)c(F)c1 | ? | -17% | i | 15µM* | -5 | 8
Cc1nc2cc(NC(=O)c3ccc(S(=O)(=O)N(C)c4ccccc4)cc3)ccc2o1 | 8.2µM* | -19% | ? | ? | -21 | 7
CC(C)(C)C(=O)OCOC(=O)C1N2C(=O)CC2S(=O)(=O)C1(C)C (centres undefined) | / | / | / | / | 3 | /
O=C(NCc1ccccc1)Nc1ncnc2c1C(c1ccccc1)c1c(ccc3ccccc13)O2 (centres undefined) | 6% | 1% | / | / | / | /
CC1CCCN(c2sc(S(C)(=O)=O)nc2S(=O)(=O)c2ccc(Cl)cc2)C1 (centres undefined) | -4% | -6% | i | ? | 0 | 14
Cc1ccc(-n2c(=O)c3c4c(sc3n(CC(=O)c3ccc(Cl)cc3)c2=O)CCC4)cc1C | ? | 2% | i | ? | 1 | /
N#C/C(=N\Nc1c(Cl)cccc1Cl)C(=O)NN | 14% | -10% | 15µM* | 8.2µM* | -17 | -17
SMILES | Nrf2 block | A549 viability | KB-3-1 cytotox | KB-V1 MDR tox | PI4K2A block | Giardia kill
CC(C)(C)c1ccc(C(=O)Nc2ccc(NC(=O)c3ccco3)cc2)cc1 | 9.2µM* | ? | i | i | 0 | 4
COc1ccc(C2C(C(=O)Nc3cc(Cl)ccc3F)CCC(=O)N2c2ccc(OC)cc2)cc1 (centres undefined) | / | / | / | / | 1 | /
CCOC(=O)c1c(C)[nH]c(C)c1C(=O)CSc1nc2ccccc2c(=O)n1-c1ccc(C)cc1 | -5% | -5% | i | i | 1 | 10
O=C(COC(=O)CNC(=O)C1CCCCC1)NC1CCCC1 | -2% | 0% | ? | ? | / | 9
CCn1c(SCC(=O)Nc2cccc(S(=O)(=O)N(C)c3ccccc3)c2)nnc1C1CC1 | ? | -12% | i | 21µM* | 1 | 24
C=CCn1c(Cc2cccs2)nnc1SCC(=O)Nc1cccc2ccccc12 | / | / | / | / | 4 | /
CCN(CC)c1ccc(N=Nc2nn(C)c(C)c2[N+](=O)[O-])cc1 | ? | 21µM* | i | i | -10 | -6
CC(C)(CN1CCCC1)NS(=O)(=O)c1ccc(Cl)cc1 | -3% | 8% | i | i | 1 | 25
CS(=O)(=O)Nc1cccc2cccnc12 | 22% | 10% | ? | i | -2 | -3
N#C/C(=N\Nc1ccc(Cl)cc1)C(=O)c1ccsc1 | 16µM* | ? | ? | ? | -1 | -1
O=S(=O)(c1ccc(Cl)cc1)N1CCN(c2ncnc3sccc23)CC1 | 21µM* | -6% | / | / | -2 | 5
CCOc1ccc(C(=O)Nc2cc(-c3ccccc3)no2)cc1 | ? | 1% | i | i | -15 | /
COc1ccccc1CNC(=O)C1CCN(S(=O)(=O)c2ccc3c(c2)CCCN3C(C)=O)CC1 | / | -4% | i | i | 1 | /
C=C1C=C(C(F)F)n2ncc(C(=O)NCc3ccc(Cl)cc3)c2N1 | / | / | i | i | / | /
COc1ccc(C(=O)/C=C/c2ccc(OC)c(Cn3nnc4ccccc43)c2)cc1 | 21µM* | ? | i | ? | 4 | 20
CCOC(=O)c1nn(-c2ccc(Br)cc2)cc1C(=O)c1cccc2ccccc12 | ? | -21% | ? | 12µM* | 1 | 13
O=C(NNC(=O)C12CC3CC(CC(C3)C1)C2)c1cnccn1 | -7% | -5% | i | ? | 0 | -1
COc1ccc(NC(=O)N(C)[C@H]2C[C@H]3c4[nH]c5ccc(-c6ccc(OC)cc6)cc5c4CCN3C[C@H]2[C@H](C)O)cc1 | / | / | 21µM* | ? | -7 | /
O=C(/C=C/c1ccccc1[N+](=O)[O-])N1CCN(c2ccc(F)cc2)CC1 | -22% | -2% | i | i | ? | -5
CCCCn1c(SCC(=O)Nc2ccccc2C(F)(F)F)nc2ccsc2c1=O | -16% | -4% | i | 2.6µM* | -1 | -8
Cn1c(=O)n(C)c2cc([N+](=O)[O-])c(N3CCN(C(=O)c4ccccc4Cl)CC3)cc21 | ? | -8% | 23µM* | 16µM* | -1 | -5
O=C(Nc1ccc(N2CCN(Cc3ccccc3F)CC2)cc1)c1ccccc1[N+](=O)[O-] | -23% | -1% | i | ? | -3 | -11
O=c1oc(C2(O)CCCCC2)cc2ccc(-c3ccc4[nH]ccc4c3)cc12 | ? | -9% | 0.82µM* | ? | 2 | 14
CC(=O)OC12CCCN(C1)/C(=C/c1cccc(Cl)c1)C2 (centres undefined) | / | / | / | / | -6 | /
CCOC(=O)c1ccc(NC(=O)Nc2ccn(C)n2)cc1 | / | 9% | i | 16µM* | 2 | 8
